From PubChem BioAssay AID488969 (Vanderbilt High Throughput Screening Facility, 2010) come the findings set out here.

Molecules are shown by their SMILES. In all, about 110,000 compounds were measured (“z-score”: median about -0.1, highest 2% from about 2 on). The list comes from a sample in which the highest values are over-represented; it also holds similar structures and randomly drawn compounds. The source made the active and inactive calls.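 Rule for the calls: active = z-score in the third read window above 3 or below -3; inactive = the rest.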

Chain of Metabotropic glutamate receptor 8 (Rattus norvegicus) (P70579 whole entry, looked up): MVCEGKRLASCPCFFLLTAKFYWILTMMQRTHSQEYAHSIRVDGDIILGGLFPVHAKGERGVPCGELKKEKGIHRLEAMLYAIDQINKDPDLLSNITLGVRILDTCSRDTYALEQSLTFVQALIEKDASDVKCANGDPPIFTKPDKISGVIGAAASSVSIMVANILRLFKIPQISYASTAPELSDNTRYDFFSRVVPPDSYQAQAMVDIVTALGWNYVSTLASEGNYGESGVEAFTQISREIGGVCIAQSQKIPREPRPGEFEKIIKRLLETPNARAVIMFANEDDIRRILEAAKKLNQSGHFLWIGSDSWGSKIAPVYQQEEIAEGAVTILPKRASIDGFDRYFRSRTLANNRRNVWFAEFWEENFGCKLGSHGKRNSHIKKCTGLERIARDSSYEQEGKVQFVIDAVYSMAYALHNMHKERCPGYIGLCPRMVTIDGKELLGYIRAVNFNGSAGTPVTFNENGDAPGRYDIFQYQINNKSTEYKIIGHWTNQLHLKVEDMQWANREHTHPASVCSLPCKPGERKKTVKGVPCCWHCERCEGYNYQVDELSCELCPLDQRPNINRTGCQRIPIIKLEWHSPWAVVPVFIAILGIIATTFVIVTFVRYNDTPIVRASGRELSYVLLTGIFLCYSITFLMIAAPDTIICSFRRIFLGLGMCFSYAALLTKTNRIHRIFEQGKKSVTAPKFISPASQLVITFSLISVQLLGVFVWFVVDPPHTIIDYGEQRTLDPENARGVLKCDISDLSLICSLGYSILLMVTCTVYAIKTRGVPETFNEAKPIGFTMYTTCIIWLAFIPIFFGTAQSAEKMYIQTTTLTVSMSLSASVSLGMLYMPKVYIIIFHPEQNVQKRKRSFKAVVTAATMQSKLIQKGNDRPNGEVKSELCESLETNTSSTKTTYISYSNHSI

The assay concerns the target Metabotropic glutamate receptor 8 (Rattus norvegicus) (UniProt P70579). As to the kind of experiment: rat mGluR8 modulators via GIRK flux, primary screen, cell-based, thallium flux, HTS (AID 488969). The conditions noted are these: HEK293 rat mGluR8, GIRK (G protein-gated inwardly rectifying potassium channel) thallium flux, FluoZin2; at 10 µM; stronger effect = higher value.
`COc1cc2[nH]c(=O)n(-c3ccccc3)c(=O)c2cc1OC` came in with a z-score of -0.252.

The compound `CC1CCC(NCCc2ccc3c(c2)OCO3)CC1` (centres undefined) gave a z-score of 0.00241.

Consider `CCOc1ccc(-n2c(O)c(C=NCCCn3ccnc3)c(=O)[nH]c2=O)cc1`, for which the z-score is 0.0171.

`O=c1c(C=NCCN2CCNCC2)c(O)n(C2CCCCC2)c(=O)n1C1CCCCC1` gave a z-score of 2.42.

Compound `Cc1ccc(C(O)(C(=O)NNC(=O)CN2CCN(C)CC2)c2ccc(C)cc2)cc1` showed a z-score of -0.00637.

As to `OCC12CO[C@@H]3c4ccccc4[C@H](OC1)N32` (some centres undefined), the z-score is -0.0926.

In the case of `O=c1[nH]c(=O)n(C2CCCCCC2)c(O)c1C=NC1CCN(Cc2ccccc2)CC1`, the z-score was -0.182.

Regarding `COc1ccccc1N(CC(=O)NC1CCCCC1)C(=O)c1cnn(C(C)C)c1`, the z-score is 0.21.

Compound `CCOc1ccc(Br)c(C2(O)CC(C)N(C)CC2C)c1` (centres undefined) displayed a z-score of 2.44.

`CCOC(=O)c1c(C)n(CCOC)c2ccc(O)cc12` had a z-score of 0.821.

Consider `CNCC1(c2ccccc2)CCCC1`, for which the z-score came to 0.566.

Turning to `CCOC(=O)C1=C(N)OC(C)=C(C(=O)OCCOC)C12C(=O)Nc1ccccc12` (centres undefined), the z-score was 0.399.

In turn, `N#CC1=C(N)Oc2c(c(=O)oc3ccccc23)C1c1ccncc1` (centres undefined) yielded a z-score of -0.0723.

The compound `O=C(NC(Cc1ccccc1)C(=O)N1CCC2(CC1)OCCO2)C1CCCCC1` (centres undefined) had a z-score of 0.317.

`N=c1c[n+](CC23CC4CC(CC(C4)C2)C3)[n-]o1`: the z-score stood at 2.09.

`CNCC(O)c1cccc(OC(=O)c2ccccc2C)c1` (centres undefined) registered a z-score of 2.34.

In turn, `Cc1cc(C(=O)N2CCC3(CC2)OCCO3)cs1` had a z-score of 0.652.

`O=C(c1cc2nc(-c3ccccc3)cc(-c3ccccc3)n2n1)N1CCC2(CC1)OCCO2` came in with a z-score of -0.525.

`O=C(CN1CCOCC1)c1cccc2ccccc12`: the z-score came out at -0.17.

As to `CCN1CCN(c2nc3c(c(=O)[nH]2)CCCC3)CC1`, the z-score is -0.0782.

`CCS(=O)(=O)NCc1nnc2n1-c1ccc(Cl)cc1C(c1ccccc1)=NC2` had a z-score of -0.148.

In turn, `CN1/C(=C\C=Nc2ccccc2)C(C)(C)c2ccccc21` yielded a z-score of -0.319.

For the compound `O=C(NC(Oc1ccccc1)C(Cl)(Cl)Cl)c1ccccc1` (centres undefined), the z-score amounted to -0.149.

As for `O=C(c1cc2ccccc2oc1=O)N1CCC2(CC1)OCCO2`, the z-score is 0.602.

Turning to `CN(C)CCOC(=O)c1cn(Cc2ccccc2)c2ccccc12`, the z-score was 2.01.

The compound `CCC(C)N1C(=O)/C(=C\c2ccc(N3CCCCCC3)cc2)C(=O)NC1=S` (centres undefined) came in with a z-score of -0.384.

With `CC(C)N(CC(O)c1cccc([N+](=O)[O-])c1)C(C)C` (centres undefined), the z-score came out at -0.309.

`c1cc2c(cc1CCNC1C3CC4CC(C3)CC1C4)OCO2` (centres undefined) returned a z-score of 2.3.

The compound `O=C(c1ccc2c(c1)ncn2C1CCCCCC1)N1CCC2(CC1)OCCO2` gave a z-score of -0.0497.

On to `CN1CCCC1C(O)(c1ccccc1)c1ccccc1` (centres undefined), for which the z-score was -0.0177.

In the case of `CCCCCSc1cc(OC)c(CCNC)cc1OC`, the z-score is 0.115.

Consider `CCC(C)C1N=C(c2ccccc2)c2cc(Cl)ccc2N(CC(=O)NCc2ccco2)C1=O` (centres undefined), for which the z-score is -0.0258.

Turning to `CCOC(=O)C1CCN(/C=C2/C(=O)NC(=O)N(c3ccc(OCC)cc3)C2=O)CC1`, the z-score was 0.14.

On to `COC(=O)C(O)(c1ccc(N=Cc2ccccc2O)c(C)c1)C(F)(F)F` (centres undefined), for which the z-score is 0.286.

Take `O=C1NC(=O)N(c2ccc3c(c2)OCO3)C(=O)/C1=C/c1ccc(N2CCCCC2)o1`: the z-score is -0.618.

Regarding `NC12CN3CN(CN(C3)C1)C2` (tested in a mixture with another compound), the z-score is -0.55.

In turn, `Cc1cccc(N2C(=O)NC(=O)/C(=C\c3cc(C)n(-c4sc5c(c4C#N)CCCC5)c3C)C2=O)c1C` had a z-score of 0.0132.

Turning to `Cc1nn(Cc2ccccc2)c(Cl)c1C(=O)OC(C)C(=O)Nc1ccc(F)cc1Cl` (centres undefined), the z-score is 0.0724.

With `COc1cc(-n2c(=S)[nH]c3ccccc3c2=O)c(Cl)cc1Cl`, the z-score is 6.65 (active).

With `CCC(=NCc1ccc(F)cc1)c1c(O)n(C)c(=O)n(C)c1=O`, the z-score was -0.274.

Turning to `CCOP(=O)(OCC)C(C)(C)NC(=O)C(Cl)(Cl)Cl`, the z-score is 0.176.

Compound `O=C(CN1C(=O)CN=C(c2ccccc2Cl)c2cc(Cl)ccc21)NCc1ccco1` gave a z-score of 2.98.

`CCC(C)c1ccc(N2C(=O)NC(=O)/C(=C/c3cccn3CCOc3ccc(C)cc3)C2=O)cc1` (centres undefined) showed a z-score of 0.272.

For `COc1ccc(CC2C(=O)NC(=O)NC2=O)c(OC)c1`, the z-score is 13.6 (active).

`Cc1[nH]c2c(Cl)cccc2c1CCN` registered a z-score of 0.371.

For `c1ccc2c(CNC3CCCCCC3)c[nH]c2c1`, the z-score was -0.0434.

Consider `Cc1cccc(N2C(=O)NC(=O)/C(=C\c3cccn3-c3ccc(Cl)cc3)C2=O)c1`, for which the z-score is -0.0172.

The compound `CCCCN1C(=N)C(CC)(CC)C(=O)NC1=O` yielded a z-score of -0.0121.

For the compound `CN(C(=O)Oc1ccc(Cl)c2cccnc12)c1ccccc1`, the z-score was determined as -0.251.

The compound `CCCCn1c(O)c(C(C)=NCCCN(C)C)c(=O)[nH]c1=O` showed a z-score of 0.319.

`CC1(C)CN=C(Nc2ccc(F)c(F)c2)S1` had a z-score of -0.117.

`Cc1noc(C)c1C(=O)N1CCC2(CC1)OCCO2` showed a z-score of -0.294.

With `O=C(Cc1ccccc1)N1CCN(C/C=C/c2ccccc2)CC1`, the z-score was 3.68 (active).

In the case of `COc1cc2[nH]c(=O)n(-c3cccc(Cl)c3)c(=O)c2cc1OC`, the z-score was -0.0317.

`CC(=NCC1CCCO1)c1c(O)n(-c2ccc(C)cc2)c(=O)[nH]c1=O` (centres undefined) showed a z-score of 2.68.

On to `Cc1cc(C=C2C(=O)NC(=S)NC2=O)c(C)n1-c1ccc2c(c1)OCO2`, for which the z-score was -0.495.

The compound `c1cc2c(cc1CCNC1CCCCCC1)OCO2` yielded a z-score of 0.232.

With `Cc1cc(C)nc(NC2=NCCS2)n1`, the z-score was 0.179.

Compound `CC12CN3CC(C)(CN(C1)C3c1ccco1)C2=O` (centres undefined) returned a z-score of 0.289.
